Results: PMC8159961, “Exploring protein hotspots by optimized fragment pharmacophores” (Nature Communications, 2021)
A number with no mark means an inactive call. No rule for the calls is given here.

molecular target: 5-HT1A receptor (human, UniProt P08908); experiment: primary screen, binary call; higher = more effect of the substance; parameters: hit call from the mean of at least two separate experiments; conditions: 10 µM
Procedure: GPCR radioligand binding assays were performed in HEK293 cells with stable expression of human 5-HT1A, 5-HT6, and 5-HT7b receptors (prepared with the use of Lipofectamine 2000). Non-specific binding was defined with 10 µM of 5-HT in 5-HT1AR and 5-HT7R binding experiments, whereas 10 µM of mianserin was used in 5-HT6R assays, respectively. Each compound was tested at 10 µM concentration. Results were expressed as means of at least two separate experiments.

Sequence of 5-HT1A receptor (P08908 whole entry, looked up): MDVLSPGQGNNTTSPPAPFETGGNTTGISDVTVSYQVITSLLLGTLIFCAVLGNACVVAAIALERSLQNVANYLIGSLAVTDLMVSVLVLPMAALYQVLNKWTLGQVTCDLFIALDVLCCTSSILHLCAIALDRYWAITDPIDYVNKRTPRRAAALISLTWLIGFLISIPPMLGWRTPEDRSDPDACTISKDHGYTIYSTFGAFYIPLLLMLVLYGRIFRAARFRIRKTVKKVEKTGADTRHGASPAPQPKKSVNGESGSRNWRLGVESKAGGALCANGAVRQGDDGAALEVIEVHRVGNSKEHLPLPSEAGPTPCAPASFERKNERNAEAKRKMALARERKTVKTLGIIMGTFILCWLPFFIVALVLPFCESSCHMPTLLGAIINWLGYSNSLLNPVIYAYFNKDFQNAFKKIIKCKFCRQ

Compound | 5-HT1
O=C1CC(CSc2ccc(Cl)cc2)=NN1 | 0
Oc1ccc(C2CCNCC2)cc1 | 0
c1ccc(-c2ccncc2)cc1 | 0
O=C1NC(=O)C2(CCc3ccccc32)N1 (stereo not shown) | 0
Cc1nc(-c2ccccc2)cs1 | 0
O=C(Nc1ccccc1)C1CC1 | 0
CC(=O)c1ccc2c(c1)CNCC2 | 0
O=C(NC1CC1)c1ccccc1O | 0
COc1ccc(C2=CCNCC2)cc1 | 0
CCc1ccc(NC2=NCCCS2)cc1 | 0
Cn1nc(C(F)(F)F)cc1O | 0
c1cnc2c(c1)NCCC2 | 0
c1ccc(Nc2nncs2)cc1 | 0
CC1CCc2sc(C(=O)O)cc2C1 (stereo not shown) | 0
Cc1cc(N)no1 | 0
O=C(O)CC1CCC(=O)N1 (stereo not shown) | 0
c1ccc2c(N3CCNCC3)ccnc2c1 | 1 (active)
Fc1ccc(CC2CCCNC2)cc1 (stereo not shown) | 0
COc1ccccc1CC1CCNCC1.Cl | 1 (active)
Nc1nnc(-c2cccs2)[nH]1 | 0

Compound | 5-HT1
O=c1[nH]ncc2c1oc1ccccc12 | 0
O=C(O)c1cnc(-c2ccccc2)s1 | 0
CCN(CC)c1cccc(C)c1 | 0
C1=C[C@H]2O[C@@H]1c1ccccc12 | 0
CS(=O)(=O)c1ccc(N2CCNCC2)cc1 | 0
O=C(CN1CCCC1)c1ccccc1Cl | 1 (active)
COc1cccc(NC2=NCCCCC2)c1 | 0
N#CCCN1CCc2ccccc21 | 0
c1ccc2sc(N3CCNCC3)nc2c1 | 1 (active)
CCn1cnc2ccccc21 | 0
Oc1cnc(-c2ccccc2)nc1 | 0
COc1ccccc1C1CCNCC1 | 1 (active)
CC(CN)N1CCc2sccc2C1 (stereo not shown) | 0
NC(c1ccccc1)c1ccccc1 | 0
COc1ccccc1N1CCNCC1 | 1 (active)
O=C1CCN(c2ccncc2)CC1 | 0
CC1(C)OC(=O)c2cc(Br)c(O)cc2O1 | 0
CN1CC(=O)NC1=O | 0
O=c1ccc2c([nH]1)CCCC2 | 0
CS(=O)(=O)Nc1ccc(C(=O)O)cc1 | 0
